Source: PubChem BioAssay (Tox21)
Results filed as inconclusive are left out. Calls of active or inactive are those of the source. Unless noted, calls come from the whole dose curve; as a rule, active = well fitted curve in the direction sought with a large enough effect in the repeat runs; inconclusive = weak or mixed curves; inactive = no such curve, though single readings can be large; an effect the other way counts as inactive or inconclusive.

What was measured:
[1] = qHTS assay to identify small molecule antagonists of the glucocorticoid receptor (GR) signaling pathway - cell viability counter screen (AID 720693); details: GR-bla HeLa viability, CellTiter-Glo luminescence, 18 h, with 5 nM dexamethasone present; series mostly up to 58.5 µM; note: nearly all actives have a fitted effect of over 55% in size
[2] = qHTS assay for identifying genotoxic compounds that show differential cytotoxicity against isogenic chicken DT40 cell lines with known DNA damage response pathways - wild type cell line (AID 743012); details: DT40 wild type chicken cells viability, CellTiter-Glo, 40 h; series mostly up to 68.4 µM; note: nearly all actives have a fitted effect of over 60% in size; note: potency is the fitted concentration of half-maximal effect
Summary of the method: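 Cytotoxicity in repair-proficient parental chicken DT40 cells serves as the comparator for Rad54/Ku70- and Rev3-deficient lines. Cells were exposed to compounds for 40 h at 37 C/5% CO2, and ATP-based luminescence (CellTiter-Glo) measured viability.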

[3] = qHTS assay for identifying genotoxic compounds that show differential cytotoxicity against isogenic chicken DT40 cell lines with known DNA damage response pathways - Rev3 mutant cell line (AID 743014); details: chicken DT40 Rev3-/- viability, CellTiter-Glo, 40 h; series mostly up to 68.4 µM; note: nearly all actives have a fitted effect of over 55% in size; note: potency is the fitted concentration of half-maximal effect
[4] = qHTS assay for identifying genotoxic compounds that show differential cytotoxicity against isogenic chicken DT40 cell lines with known DNA damage response pathways - Rad54/Ku70 mutant cell line (AID 743015); details: DT40 Rad54/Ku70 mutant viability, CellTiter-Glo, 40 h; series mostly up to 66.8 µM; note: nearly all actives have a fitted effect of over 60% in size; note: potency is the fitted concentration of half-maximal effect
[5] = qHTS assay to identify small molecule antagonists of the androgen receptor (AR) signaling pathway - cell viability counter screen (AID 743033; note: nearly all actives have a fitted effect of over 45% in size); details: AR-bla HEK293 viability, CellTiter-Glo luminescence, 16 h; series mostly up to 58.5 µM
[6] = qHTS assay to identify small molecule antagonists of the androgen receptor (AR) signaling pathway using the MDA cell line - cell viability counter screen (AID 743041; note: nearly all actives have a fitted effect of over 45% in size); details: MDA-kb2 viability, CellTiter-Fluor, 16 h, cells co-treated with R1881 androgen agonist; series mostly up to 70.3 µM
Summary of the method: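 Viability read by CellTiter-Fluor fluorescence in the same wells as the antagonist screen, added after 15.5 h of a 16 h, 37C exposure. Human breast carcinoma MDA-kb2 AR-luc cells, compounds co-dosed with agonist R1881.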

[7] = qHTS assay to identify small molecule antagonists of the thyroid receptor (TR) signaling pathway - cell viability counter screen (AID 743064); details: GH3.TRE-Luc viability, CellTiter-Fluor, 24 h; series mostly up to 70.3 µM; note: nearly all actives have a fitted effect of over 50% in size
Summary of the method: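 Fluorescence from CellTiter-Fluor, added after 23.5 h exposure at 37 °C, reported viability of GH3.TRE-Luc cells co-treated with compound and 1 nM T3. Measured in the same wells as the luciferase TR readout.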

[8] = qHTS assay to identify small molecule antagonists of the thyroid receptor (TR) signaling pathway (AID 743065); details: GH3.TRE-Luc, T3-stimulated luciferase inhibition, 23.5 h; series mostly up to 70.3 µM; note: nearly all actives have a fitted effect of over 55% in size
Summary of the method: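 Antagonism measured as loss of luciferase signal in GH3 cells stably carrying a TRE-luciferase reporter, co-treated with compound and T3 (1 nM final) for 23.5 h at 37 C. Viability was read in the same well by CellTiter-Fluor.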

[9] = system: thyroid hormone receptor (rat, GH3 cells); assay: qHTS assay to identify small molecule agonists of the thyroid receptor (TR) signaling pathway (AID 743066; calls by dose curve); details: GH3.TRE-Luc cells, TR agonist luciferase, 24 h; series mostly up to 83.9 µM
[10] = biological target: Estrogen receptor (Homo sapiens) (UniProt P03372); assay: qHTS assay to identify small molecule antagonists of the estrogen receptor alpha (ER-alpha) signaling pathway (AID 743069; active = well fitted curve in the direction sought with a large enough effect in the signal ratio in the repeat runs, not every such curve was filed as active; the % refers to the signal ratio); details: HEK293 ER-alpha-UAS-bla, beta-lactamase ratio, antagonist mode; series mostly up to 69.4 µM
Sequence of Estrogen receptor (Homo sapiens) (P03372 whole entry, looked up): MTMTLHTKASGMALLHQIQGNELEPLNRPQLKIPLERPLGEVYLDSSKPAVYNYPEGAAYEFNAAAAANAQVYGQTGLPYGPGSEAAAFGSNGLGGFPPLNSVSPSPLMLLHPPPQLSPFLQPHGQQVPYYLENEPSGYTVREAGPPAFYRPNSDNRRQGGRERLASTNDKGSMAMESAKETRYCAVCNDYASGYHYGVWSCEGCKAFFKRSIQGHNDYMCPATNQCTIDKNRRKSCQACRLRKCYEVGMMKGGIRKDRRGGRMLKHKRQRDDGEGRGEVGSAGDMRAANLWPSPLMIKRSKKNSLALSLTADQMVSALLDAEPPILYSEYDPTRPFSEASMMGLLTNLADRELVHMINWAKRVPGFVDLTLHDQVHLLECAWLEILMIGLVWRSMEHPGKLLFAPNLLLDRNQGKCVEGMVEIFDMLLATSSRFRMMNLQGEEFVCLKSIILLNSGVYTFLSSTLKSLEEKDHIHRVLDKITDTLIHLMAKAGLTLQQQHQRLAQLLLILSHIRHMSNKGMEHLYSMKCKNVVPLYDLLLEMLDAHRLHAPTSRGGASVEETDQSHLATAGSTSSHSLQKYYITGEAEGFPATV
Summary of the method: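 Antagonist mode: compounds in DMSO were co-added with 17beta-estradiol to ER-alpha-bla HEK293 cells (2% charcoal-stripped serum) and left 18 h at 37C. Reporter inhibition was measured as FRET fluorescence after 2 h LiveBLAzer substrate at room temperature.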

[11] = qHTS assay to identify small molecule antagonists of the estrogen receptor alpha (ER-alpha) signaling pathway - cell viability counter screen (AID 743074; calls by dose curve;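 note: HEK293 cells carrying ER-alpha-UAS-bla reporter stimulated with 17beta-estradiol; nearly all actives have a fitted effect of over 45% in size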); details: ERalpha-bla HEK293 viability, CellTiter-Glo luminescence, 18 h; series mostly up to 69.4 µM
[12] = biological target: Estrogen receptor (Homo sapiens) (UniProt P03372); assay: qHTS assay to identify small molecule agonists of the estrogen receptor alpha (ER-alpha) signaling pathway (AID 743075; calls by dose curve;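 note: HEK293 GripTite cells with ER-alpha and UAS-driven beta-lactamase reporter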); details: HEK293 ER-alpha-UAS-bla, beta-lactamase FRET ratio, 18 h; series mostly up to 70.1 µM
[13] = biological target: Estrogen receptor (Homo sapiens) (UniProt P03372); assay: qHTS assay to identify small molecule agonists of the estrogen receptor alpha (ER-alpha) signaling pathway using the BG1 cell line (AID 743079); details: BG1Luc4E2 cells, ERE-luciferase agonist, 22 h; series mostly up to 70.3 µM; note: nearly all actives have a fitted effect of over 20% in size
[14] = qHTS assay to identify small molecule antagonists of the estrogen receptor alpha (ER-alpha) signaling pathway using the BG1 cell line (AID 743080; calls by dose curve;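 note: BG1 cells stimulated with 17beta-estradiol alongside compound; nearly all actives have a fitted effect of over 25% in size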; note: potency is the fitted concentration of half-maximal effect); details: BG1Luc4E2 ERE-luciferase antagonist mode, luminescence; series mostly up to 70.3 µM
Summary of the method: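 After 5 days in phenol-red-free 10% charcoal-stripped FBS medium, BG1-Luc-4E2 cells were seeded, left 24 h at 37 C, co-treated with compounds and 17beta-estradiol for 21.5 h, then assayed for viability and luciferase.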

[15] = qHTS assay to identify small molecule antagonists of the estrogen receptor alpha (ER-alpha) signaling pathway using the BG1 cell line - cell viability counter screen (AID 743081); details: BG1Luc4E2 viability, CellTiter-Fluor, 22 h; series mostly up to 70.3 µM;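 note: compound given together with 17beta-estradiol as the ER stimulus; nearly all actives have a fitted effect of over 45% in size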
[16] = biological target: Aromatase (Homo sapiens) (UniProt P11511); assay: qHTS assay to identify aromatase inhibitors (AID 743083); details: MCF-7 aro ERE, testosterone-driven ERE luciferase, 24 h; series mostly up to 70.3 µM; note: nearly all actives have a fitted effect of over 55% in size
Sequence of Aromatase (Homo sapiens) (P11511 whole entry, looked up): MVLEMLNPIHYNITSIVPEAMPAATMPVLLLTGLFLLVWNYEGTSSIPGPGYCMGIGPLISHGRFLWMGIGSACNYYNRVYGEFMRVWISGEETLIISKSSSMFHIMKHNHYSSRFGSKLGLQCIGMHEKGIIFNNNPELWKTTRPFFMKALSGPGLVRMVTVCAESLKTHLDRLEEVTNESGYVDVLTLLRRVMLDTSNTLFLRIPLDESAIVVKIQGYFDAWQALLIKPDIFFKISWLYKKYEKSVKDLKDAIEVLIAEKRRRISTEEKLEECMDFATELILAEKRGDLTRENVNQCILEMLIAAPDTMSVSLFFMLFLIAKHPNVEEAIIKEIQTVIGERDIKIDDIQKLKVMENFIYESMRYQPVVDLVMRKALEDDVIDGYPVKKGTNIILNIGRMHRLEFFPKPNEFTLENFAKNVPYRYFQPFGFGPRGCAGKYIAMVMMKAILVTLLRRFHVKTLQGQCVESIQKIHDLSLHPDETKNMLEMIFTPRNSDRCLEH

[17] = biological target: Androgen receptor (Homo sapiens) (UniProt P10275); assay: qHTS assay to identify small molecule antagonists of the androgen receptor (AR) signaling pathway (AID 743035; active = well fitted inhibition curve with a large enough effect in the signal ratio in the repeat runs, not every such curve was filed as active; the % refers to the signal ratio; note: potency is the fitted concentration of half-maximal effect); details: HEK293 AR-UAS-bla, R1881-stimulated, beta-lactamase FRET, 16 h; series mostly up to 58.5 µM
Sequence of Androgen receptor (Homo sapiens) (P10275 whole entry, looked up): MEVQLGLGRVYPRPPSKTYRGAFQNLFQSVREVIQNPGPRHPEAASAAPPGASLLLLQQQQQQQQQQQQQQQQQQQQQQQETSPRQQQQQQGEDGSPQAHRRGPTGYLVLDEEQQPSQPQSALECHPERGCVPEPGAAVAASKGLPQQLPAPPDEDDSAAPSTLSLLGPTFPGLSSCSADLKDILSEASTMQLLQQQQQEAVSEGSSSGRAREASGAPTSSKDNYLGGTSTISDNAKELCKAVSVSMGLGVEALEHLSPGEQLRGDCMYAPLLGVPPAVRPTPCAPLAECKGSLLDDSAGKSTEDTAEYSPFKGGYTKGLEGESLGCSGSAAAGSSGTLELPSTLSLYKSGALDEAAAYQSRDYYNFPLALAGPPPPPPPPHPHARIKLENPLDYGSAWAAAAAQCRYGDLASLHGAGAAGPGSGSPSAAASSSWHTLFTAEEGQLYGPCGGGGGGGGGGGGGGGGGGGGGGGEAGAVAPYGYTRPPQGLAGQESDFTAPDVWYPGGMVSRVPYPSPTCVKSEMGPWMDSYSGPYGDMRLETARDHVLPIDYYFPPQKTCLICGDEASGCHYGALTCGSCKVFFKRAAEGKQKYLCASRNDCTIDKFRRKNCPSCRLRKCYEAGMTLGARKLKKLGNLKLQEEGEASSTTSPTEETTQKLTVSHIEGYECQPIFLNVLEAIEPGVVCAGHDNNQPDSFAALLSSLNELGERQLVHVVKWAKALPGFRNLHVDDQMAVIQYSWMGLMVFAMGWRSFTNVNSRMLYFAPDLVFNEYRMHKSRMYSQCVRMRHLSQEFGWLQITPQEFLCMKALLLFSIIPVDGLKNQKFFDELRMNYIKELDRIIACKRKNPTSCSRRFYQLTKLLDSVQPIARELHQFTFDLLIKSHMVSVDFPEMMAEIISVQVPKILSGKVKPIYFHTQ
Summary of the method: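 Steps: seed AR-UAS-bla GripTite HEK293 cells, incubate 4 h at 37C; pin in test compound, then add agonist R1881; incubate 16 h at 37C; add LiveBLAzer B/G FRET substrate, 2 h at room temperature; read fluorescence.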

[18] = biological target: Androgen receptor (Homo sapiens) (UniProt P10275); assay: qHTS assay to identify small molecule agonists of the androgen receptor (AR) signaling pathway using the MDA cell line (AID 743040; note: nearly all actives have a fitted effect of over 20% in size); details: MDA-kb2 AR-luc cells, MMTV luciferase, 16 h, active compounds read high; series mostly up to 70.3 µM
Summary of the method: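 Luciferase agonist assay: 16 h compound exposure at 37C without CO2 in MDA-kb2 AR-luc cells, whose MMTV promoter responds to both AR and GR. Luminescence measured after 30 min room-temperature incubation with ONE-Glo.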

[19] = biological target: Androgen receptor (Homo sapiens) (UniProt P10275); assay: qHTS assay to identify small molecule antagonists of the androgen receptor (AR) signaling pathway using the MDA cell line (AID 743042; note: nearly all actives have a fitted effect of over 55% in size; note: potency is the fitted concentration of half-maximal effect); details: MDA-kb2 AR-luc, MMTV luciferase, R1881 antagonist, 16 h; series mostly up to 70.3 µM
Summary of the method: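 Antagonist mode: compounds plus R1881 agonist added to MDA-kb2 AR-luc cells, incubated 16 h at 37C. Luciferase reporter luminescence quantified, with multiplexed CellTiter-Fluor readout for cell viability.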

[20] = biological target: Androgen receptor (Homo sapiens) (UniProt P10275); assay: qHTS assay to identify small molecule agonists of the androgen receptor (AR) signaling pathway (AID 743036; active = well fitted activation curve with a large enough effect in the signal ratio in the repeat runs, with a control signal flat, not every such curve was filed as active; the % refers to the signal ratio); details: HEK293 AR-UAS-bla GripTite, beta-lactamase FRET ratio, 16 h; series mostly up to 62.4 µM
Summary of the method: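 Fluorescence from a beta-lactamase FRET substrate served as read-out in AR-UAS-bla GripTite HEK293 cells. Cells were treated with DMSO-dissolved compounds for 16 h at 37C, then with LiveBLAzer B/G substrate for 2 h at room temperature.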
% is set by controls: 0 for no effect and ±100 for the full control effect.

O=S(O)(O)=S
inactive: viability change, negative = cytotoxic [1] -8.56% [at 7.04 µM] | activity change, negative = cytotoxicity [2] -4.81% [at 8.52 µM] | activity, negative = cytotoxicity [3] 5.56% [at 8.53 µM] | activity change, negative = cytotoxicity [4] -5.32% [at 8.55 µM] | activity change, negative = cytotoxicity [5] 3.7% [at 7.04 µM] | viability change, negative = cytotoxic [6] -5.99% [at 8.47 µM] | activity change, negative = cytotoxic [7] 0% [at 8.44 µM] | activity, negative = inhibition [8] -1.88% [at 8.44 µM] | activation [9] -0.901% [at 8.08 µM] | activity, negative = inhibition [10] 6.18% [at 6.71 µM] | activity, negative = cytotoxicity [11] -12.1% [at 6.72 µM] | activation [12] -2.02% [at 6.71 µM] | activation [13] 6.37% [at 8.47 µM] | activity change, negative = inhibition [14] -6.18% [at 8.47 µM] | activity change, negative = cytotoxicity [15] -1.7% [at 8.47 µM] | activity, negative = inhibition [16] 5.06% [at 8.47 µM]

C[C@@H](O)[C@H]1C(=O)N2C(C(=O)O)=C(SCCN=CN)C[C@H]12
inactive: outcome [1] | Potency [2] | Potency [3] | Potency [4] | Potency [5] | Potency [6] | Potency [7] | Potency [8] | outcome [9] | outcome [10] | outcome [11] | outcome [12] | Potency [13] | Potency [14] | outcome [15] | Potency [16]

COCCOCCOCCOCCO
inactive: outcome [1] | Potency [2] | Potency [3] | Potency [4] | Potency [5] | Potency [17] | outcome [18] | Potency [6] | Potency [19] | Potency [7] | Potency [8] | outcome [9] | outcome [10] | outcome [11] | outcome [12] | Potency [13] | Potency [14] | outcome [15] | Potency [16]

O=C(OCC(COC(=O)c1cccnc1)(COC(=O)c1cccnc1)COC(=O)c1cccnc1)c1cccnc1
inactive: outcome [1] | Potency [2] | Potency [3] | Potency [4] | Potency [5] | Potency [17] | outcome [20] | outcome [18] | Potency [6] | Potency [19] | Potency [7] | Potency [8] | outcome [9] | outcome [10] | outcome [11] | outcome [12] | Potency [13] | Potency [14] | outcome [15] | Potency [16]

CC(=O)NCCCCCC(=O)O
inactive: outcome [1] | Potency [2] | Potency [3] | Potency [4] | Potency [5] | Potency [6] | Potency [7] | Potency [8] | outcome [9] | outcome [10] | outcome [11] | outcome [12] | Potency [13] | Potency [14] | outcome [15] | Potency [16]

CCC(CC)CO
inactive: outcome [1] | Potency [2] | Potency [3] | Potency [4] | Potency [5] | Potency [17] | outcome [18] | Potency [6] | Potency [19] | Potency [7] | Potency [8] | outcome [9] | outcome [10] | outcome [11] | outcome [12] | Potency [13] | Potency [14] | outcome [15] | Potency [16]

O=C(CS(=O)Cc1ccco1)NC/C=C\COc1cc(CN2CCCCC2)ccn1 (configuration not stated)
inactive: outcome [1] | Potency [2] | Potency [3] | Potency [4] | Potency [5] | Potency [6] | Potency [7] | Potency [8] | outcome [9] | outcome [10] | outcome [11] | outcome [12] | Potency [13] | Potency [14] | outcome [15] | Potency [16]

O=C(O)C(=O)Cc1ccccc1
inactive: outcome [1] | Potency [2] | Potency [3] | Potency [4] | Potency [5] | Potency [17] | outcome [18] | Potency [6] | Potency [19] | Potency [7] | outcome [9] | outcome [10] | outcome [11] | outcome [12] | Potency [13] | Potency [14] | outcome [15] | Potency [16]

COc1nccnc1NS(=O)(=O)c1ccc(N)cc1
inactive: outcome [1] | Potency [2] | Potency [3] | Potency [4] | Potency [5] | outcome [18] | Potency [6] | Potency [19] | Potency [7] | Potency [8] | outcome [9] | outcome [15] | Potency [16]

CCN(C)C(=O)Oc1cccc([C@H](C)N(C)C)c1
inactive: outcome [1] | Potency [2] | Potency [3] | Potency [4] | Potency [5] | Potency [17] | outcome [18] | Potency [6] | Potency [19] | Potency [7] | Potency [8] | outcome [9] | outcome [10] | outcome [11] | outcome [12] | Potency [13] | Potency [14] | outcome [15] | Potency [16]

CCCCC(CC)COCCO (configuration not stated)
inactive: outcome [1] | Potency [2] | Potency [3] | Potency [4] | Potency [5] | Potency [6] | Potency [7] | Potency [8] | outcome [9] | outcome [10] | outcome [11] | outcome [12] | Potency [13] | Potency [14] | outcome [15] | Potency [16]

CC(C)NCC(O)COc1cccc2[nH]ccc12 (configuration not stated)
inactive: outcome [1] | Potency [2] | Potency [3] | Potency [4] | Potency [5] | Potency [17] | outcome [18] | Potency [6] | Potency [19] | Potency [7] | outcome [9] | outcome [11] | outcome [15] | Potency [16]

O=C(Nc1ccc(Cl)c(Cl)c1)C1CC1
active: Potency [2] 29.8 µM | Potency [3] 26.6 µM | Potency [4] 29.8 µM | Potency [17] 19 µM | Potency [19] 29.8 µM | Potency [14] 21.1 µM
inactive: outcome [1] | Potency [5] | outcome [18] | Potency [6] | Potency [7] | outcome [9] | outcome [10] | outcome [12] | outcome [15] | Potency [16]

C=CCCCCCCCCCCCC
inactive: outcome [1] | Potency [2] | Potency [3] | Potency [4] | Potency [5] | Potency [17] | outcome [18] | Potency [6] | Potency [19] | Potency [7] | outcome [9] | outcome [15] | Potency [16]

NNc1nnc(NN)c2ccccc12
inactive: outcome [1] | Potency [2] | Potency [3] | Potency [4] | Potency [5] | Potency [6] | Potency [7] | Potency [8] | outcome [9] | outcome [10] | outcome [11] | outcome [12] | Potency [13] | Potency [14] | outcome [15] | Potency [16]
